Active and inactive are the calls of the source. The call rests on the fitted dose curve; in most records, active means well fitted activation curve with a large enough effect; inconclusive means small, poorly fitted or top-dose-only effect; inactive means flat fitted curve, though single readings scatter.
assay: Cellular Toxicity (caspase-3) N2a (AID 665); conditions: N2a cells, luminescence, normalized: DMSO 0%, 10 µM staurosporine 100%; series mostly up to 92.2 µM;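 further: compound exposure lasted 16 h at 37 °C before readout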
Text: NIH Chemical Genomics Center [NCGC]
NIH Molecular Libraries Screening Centers Network [MLSCN]
National Institutes of Environmental Health Sciences [NIEHS]
National Toxicology Program [NTP]
We have developed a 1536-well cell-based assay for quantitative high throughput screening (qHTS) against a number of cell lines to determine in vitro caspase 3/7 activity of small molecules. This particular assay uses the N2a cell line which is derived from mouse neuroblastoma.
NCGC Assay Protocol Summary:
The Caspase-Glo 3/7 assay (Promega) is a homogeneous method to measure caspase-3 and caspase-7 activities in cultured cells. The quantitation of caspase 3/7 activity is based on the cleavage of a peptide-aminoluciferin substrate. After caspase cleaves the substrate the free aminoluciferin is liberated and serves as the substrate of luciferase, which generates the light. The luminescent signal is proportional to the amount of caspase 3/7 activity present.
Using the Caspase-Glo 3/7 assay, the amount of caspase 3/7 activity was measured in the N2a cells with complete culture medium following compound treatment for 16 hours. The assay was performed in opaque white 1536-well plates. In the screen, staurosporine and doxorubicin were used as positive controls. Library compounds were measured for their ability to cause the activation of caspase 3/7 in the cell line, as reflected by an increase in luminescence signal, in a concentration-dependent manner. Data were normalized to the controls for basal activity (DMSO only) and 100% stimulation (10 uM staurosporine). AC50 values were determined from concentration-response data modeled with the standard Hill equation.
qHTS protocol for caspase 3/7 assay in mouse N2a cell line
[Step] [Parameter] [Value] [Description]
1. Reagent; 5 uL; 1500 mouse N2a cells/well
2. Time; 5 hr; 37 °C incubation
4. Controls; 23 nL; doxorubicin 7 pM to 100 uM & staurosporine 1.4 pM to 20 uM
5. Time; 16 hr; 37 °C incubation
6. Reagent; 5 uL; Caspase-Glo 3/7 reagent
7. Time; 1 hr; Room Temperature
8. Detection; Luminescence; Viewlux plate reader
Keywords: caspase 3/7, apoptosis, mouse N2a cell line, luminescence, NTPHTS, NTPHTS_NCGC, NIEHS, EPA, DSSTox, MLSMR, MLSCN, NIH Roadmap, qHTS, NCGC

Compound | outcome
c1ccc2[nH]cnc2c1 | inactive
CC(=C/C=C/C(C)=C/C=C/C=C(C)/C=C/C=C(C)/C=C/C(=O)O)/C=C/C(=O)O | inactive
N#CCc1ccccc1[N+](=O)[O-] | inactive
Cc1ccccc1C#N | inactive
CCCC(C)CO (stereo not given) | inactive
NC=O | inactive
Nc1cccc([N+](=O)[O-])c1 | inactive
C(=C/c1ccccc1)/c1ccccc1 | inactive
O=C(O)c1cccc(Cl)c1Cl | inactive
Cc1cccc(Br)c1 | inactive
CCCCOCCOCCOCCCC | inactive
O=c1[nH][nH]c(=O)c2cc([N+](=O)[O-])ccc12 | inactive
CCCOCC(C)O (stereo not given) | inactive
O=C(O)c1ccccc1[N+](=O)[O-] | inactive
O=CNc1ccccc1 | inactive
CNC(=O)N(c1ccccc1)c1ccccc1 | inactive
O=C1C=CCCC1 | inactive
O=C1OC(=O)c2cc([N+](=O)[O-])ccc21 | inactive
CCOCCO | inactive
Nc1ccc([N+](=O)[O-])c(N)c1 | inactive

Compound | outcome
CC(C)Cc1nccs1 | inactive
Cc1ccccc1Br | inactive
Cc1ccc2ccccc2c1[N+](=O)[O-] | inactive
CCCCC(=O)N(C)C | inactive
CC(=O)c1ccc([N+](=O)[O-])cc1 | inactive
CCCCC(CC)CO (stereo not given) | inactive
COc1ccc(N)c(C)c1 | inactive
NC(N)=S | inactive
C1CCOC1 | inactive
COc1ccc(N)c(OC)c1 | inactive
COc1ccc(OC)cc1 | inactive
Cc1ccc2nc(-c3ccc(N)cc3)sc2c1S(=O)(=O)O | inactive
CCCCC(CC)C(=O)O (stereo not given) | inactive
CCC(C)(C)C | inactive
Cc1ccc2oc(=O)ccc2c1 | inactive
CC(=O)Nc1ccccc1C | inactive
O=C(O)c1ccccc1C(=O)O | inactive
CCc1ccccc1 | inactive
NC(=O)CCCCC(N)=O | inactive
C=CC(=O)NC(C)C | inactive

Source: PubChem BioAssay (NCATS)
